A selection: hits, their analogues and other compounds. The true share with any hit is near 0.51%.
FMDV RLuc: antivirals against foot and mouth disease virus replicon. FMDV replicon cells, Renilla luciferase signal. Potency, µM (titrated, usually from 57.5 µM), inactives show top-dose activity change, negative = inhibition, hits mostly inhibitors. hit rate 0.32% among 120,000; also: nearly all actives have a fitted effect of over 55% in size
FMDV antiviral: shows antiviral activity against foot and mouth disease virus | FMDV antiviral cell assay, firefly luciferase signal | Potency, µM (doses to about 57.5 µM), for inactives: at the highest dose activity change, negative = inhibition, usual class: inhibitors | hit rate 0.23% among 120,000 | AID 1745856; also: nearly all actives have a fitted effect of over 60% in size
Active calls of the source: *; ? = inconclusive; [ ] = remark or other dose. Calls follow the shape of the full dose curve. % is scaled to controls: 0 for no effect and ±100 for the full control effect; potency is read from the fitted curve at half-maximal effect.

SMILES	FMDV RLuc	FMDV antiviral
Cc1ccc(C2=NC(C(F)(F)F)(C(F)(F)F)c3c(n(-c4ccccc4)c(=O)[nH]c3=O)N2)cc1	3%	5%
O=C(NCc1ccccc1CN1CCOCC1)c1cc(-c2ccco2)nc2ccccc12	-2%	-12%
CC(=O)c1[nH]c(C)c(C(=O)NCc2ccc(Cl)cc2)c1C	?	11µM*
COC(=O)C1=C(C)N(C(C)C)C(=O)C1(NC(=O)C1CC1)C(F)(F)F (configuration not stated)	-6%	-6%
O=C(O)c1cnc(OCC(F)(F)F)c(Cl)c1	-3%	4%
COc1ccc(C(=O)N2CC(C)CC(C)C2)c2ccccc12 (configuration not stated)	72%	9%
Cn1c(=O)c2c(nc(NCc3ccco3)n2Cc2ccccc2)n(C)c1=O	?	16µM*
CCCNc1c(NC(=O)c2ccccc2OCC)c(=O)oc2ccccc12	21%	-1%
Cc1ccc(C(=O)COc2ccc(C3CCCCC3)cc2)cc1	52%	0%
CC(=O)NCc1ccc(-c2csc(Nc3cccc(C(F)(F)F)c3)n2)o1	-7%	35%
CCCCCOc1ccc(C(=O)O)cc1	12%	0%
O=C(Nc1ccc(Cl)cc1)Nc1ccc(Cl)c(C(F)(F)F)c1	7.1µM*	?
O=C(/C=C/N1CCC(CCCC2CCN(/C=C/C(=O)C(F)(F)F)CC2)CC1)C(F)(F)F	10µM*	?
Cc1nc2cc(-c3cccc(F)c3)nn2c(C)c1CCC(=O)Nc1ccc(CN2CCCC2)cc1	-17%	?
O=C(Nc1ccc(Cl)c(C(F)(F)F)c1)c1ccc(Cl)cc1Cl	?	22%
COc1cc(/C=C(/C#N)c2ccccn2)ccc1OC(F)F	3%	117%
CCC(=O)Nc1nc(C)c(-c2csc(Nc3ccc(OC)cc3)n2)s1	-23%	0%
CC1OC(OC2CCC3(C=O)[C@H]4CCC5(C)C(C6=CC(=O)OC6)CCC5(O)[C@@H]4CCC3(O)C2)CC(O)C1O (some centres not stated)	0.28µM*	?
Cn1c(=O)c2c(nc(NCCO)n2Cc2cccc(C(F)(F)F)c2)n(C)c1=O	10µM*	?
COc1cc(CN2CCC(C(O)(c3ccccc3)c3ccccc3)CC2)ccc1OCc1ccccc1	35µM*	?
N#Cc1c(NC(=O)c2ccnn2C(F)F)sc2c1CCCC2	3.2µM*	?
Cn1c(SCC(=O)Nc2ccc(Br)cn2)nnc1-c1cccs1	33%	0%
CC1(C)C(=O)Nc2ccccc2N1C(=O)COC(=O)c1cnccn1	0%	2%
O=C(Nc1ccccc1Br)C1=C(c2ccccc2)S(=O)(=O)CCO1	?	-30%
Cc1csc2nc(-c3cccc(NC(=O)c4cccc(F)c4)c3)cn12	13µM*	-4%
SMILES	FMDV RLuc	FMDV antiviral
COC(=O)c1ccccc1NC(=O)CN1C(=O)CN=C(c2ccccc2Cl)c2cc(Cl)ccc21	-10%	-29%
CC1=C2C(=O)CC(c3ccc(Cl)cc3)CC2=Nc2ccccc2N1 (configuration not stated)	10µM*	8.9µM*
COc1ccc(NC(=O)c2c(NCc3cccs3)sc3c2CCCC3)cc1	8.9µM*	2%
Cc1ccc(-n2ncnc2-c2cc3c(n(-c4ccc(C)cc4)c2=O)CC(C)(C)CC3=O)cc1	14%	48%
COc1ccc(-c2c(C(F)(F)F)oc3cc(OS(C)(=O)=O)ccc3c2=O)cc1OC	?	3.5µM*
Cc1nc2cc(NC(=O)c3ccc(C(C)(C)C)cc3)ccc2o1	4.5µM*	7.9µM*
O=C(NC12CC3CC(CC(C3)C1)C2)c1ccc(-c2nc3ccccc3s2)s1	20%	20µM*
O=C(Nc1ccc(C23CC4CC(CC(C4)C2)C3)cc1)c1ccccc1Cl	7%	-10%
COc1ccc(OC)c(C(=O)COC(=O)Cc2ccc(Cl)cc2)c1	6%	0%
CN(Cc1ccc(C(F)(F)F)cc1)C(=O)CCc1c[nH]c2ccccc12	-3%	-8%
Cc1nc(Cn2cc(S(=O)(=O)N(C)C)ccc2=O)no1	-10%	1%
O=C(Nc1ccc(OC2CCCC2)cc1)c1ccncc1	5µM*	-25%
Cc1oc(-c2cccs2)nc1CC(=O)NCC1CCCO1 (configuration not stated)	-10%	7%
Cc1cccc(Cn2c(=O)n(-c3ccccc3C)c(=O)c3c2c2cc(C)ccc2n3C)c1	-9%	-16%
CCC1CCCCN1S(=O)(=O)c1ccc(NC(=O)c2snnc2C)cc1 (configuration not stated)	?	18µM*
CCOc1ccc(Nc2nc(N3CCOCC3)c3cnn(C)c3n2)cc1	3%	2%
O=C(O)c1ccc2nc(-c3ccc(-c4ccccc4)cc3)c(-c3ccc(-c4ccccc4)cc3)nc2c1	-8%	-24%
CN(C)c1ccc(CNC(=O)Cn2c(=O)oc3cc(S(=O)(=O)N4CCCCCC4)ccc32)cc1	20µM*	?
CC(C)c1cc(N2CCN(CCO)CC2)n2c(nc3ccccc32)c1C#N	11%	-2%
Cc1ccc(-c2noc(CCC(=O)N3CCc4sccc4C3c3cccs3)n2)cc1 (configuration not stated)	24%	25%
COc1ccc2c(=O)c(-c3ccc(OC)c(OC)c3)c(C(F)(F)F)oc2c1	-7%	24%
COc1ccccc1OCCn1cc(C(=O)C2CC2)c2ccccc21	-12%	3%
Cn1c(=O)c2c(nc(NCCO)n2Cc2cccc(Br)c2)n(C)c1=O	13µM*	?
C=CCNC(=O)NC(=O)COC(=O)c1c(C)c(CC)nc2ccccc12	25µM*	18µM*
Cn1c(=O)c2c(ncn2CCCOc2ccccc2)n(C)c1=O	-6%	10%
SMILES	FMDV RLuc	FMDV antiviral
COc1cccc(N2CCN(c3ncc4c(n3)CCN(Cc3ccc(Br)cc3)C4)CC2)c1	4µM*	7.1µM*
C(=N/N=C\c1ccccn1)/c1ccccn1	-24%	61%
CC(C)CC(NC/C=C/c1ccccc1)C(=O)O (configuration not stated)	4%	4%
Cc1ccccc1OCC(=O)Nc1nonc1-c1ccccc1	74%	49%
Cn1c(=O)c2c(nc(NCc3ccccc3)n2Cc2ccccc2)n(C)c1=O	-18%	-19%
COc1cccc(CN2CCC(C(O)(c3ccccc3)c3ccccc3)CC2)c1OC	16%[1.06 µM]	?
Cc1cccc(C(=O)N2CCN(Cc3ccc(-c4cccc(F)c4)s3)CC2)n1	?	10µM*
Cc1cc(OC(C)C(=O)Nc2ccc3nsnc3c2)ccc1Cl (configuration not stated)	15%	3%
Cc1cc(N(C)C)nc(Nc2ccc(NC(=O)Nc3ccc(F)cc3)cc2)n1	-7%	23%
Cc1ccc(N(CC(=O)N2CCC(C(N)=O)CC2)S(=O)(=O)c2ccc(Cl)cc2)cc1C	182%	-9%
Cc1cc(C(=O)Cn2c(Cl)nc3c2c(=O)n(C)c(=O)n3C)c(C)n1CC(F)(F)F	16µM*	22µM*
OC1(c2ccc(Cl)c(C(F)(F)F)c2)CCN(CCCC(c2ccc(F)cc2)c2ccc(F)cc2)CC1	22µM*	-13%[11.5 µM]
CCOC(=O)COc1ccc2c(=O)c(Oc3ccc(C(=O)OC)cc3)c(C(F)(F)F)oc2c1	-3%	4%
Cc1nc(/C=C/c2ccc(Cl)cc2)sc1C(=O)O	12%	0.89µM*
Cc1c(O)ccc2c(CN3CCN(Cc4cccc(C(F)(F)F)c4)CC3)cc(=O)oc12	-38%	-45%
CCn1c2c(c(=O)n3ncc(C(=O)Nc4cc(Cl)ccc4OC)c13)CN(Cc1ccc(OC)cc1)CC2	11%	-21%
CCn1c(COc2ccc(Cl)cc2)nnc1SCc1cc(C)ccc1C	149%	-23%

Screening data: PubChem, National Center for Advancing Translational Sciences (NCATS)
